NS1 inh: blocks influenza NS1 protein function; Potency, µM (titrated, usually from 46.1 µM); hit rate 0.4% among 270,000; AID 2326; calls by dose curve; also: actives are rising curves; nearly all actives have a fitted effect of over 50% in size
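Growth recovery, yeast-based: influenza A NS1 expressed in S. cerevisiae causes slow growth, and suppressors are detected by OD600. The parent strain without NS1 is used as positive control.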
Pf growth 48h: P. falciparum growth inhibition at 48 hours (one generation) | AID 504832 | Potency, µM (doses to about 28.7 µM), usual class: inhibitors | hit rate 5.9% among 310,000 | P. falciparum luciferase growth in erythrocytes, 48 h
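First compound was added to culture medium, then infected red cells at 0.1% parasitemia and 2% hematocrit (final). After incubation at 37 C under 5% CO2, luciferase detection reagent was dispensed and light output recorded.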
HCV inhibitor: HCV inhibition. hit rate 3.4% among 340,000. AID 651820. Huh7.5.1 HCVcc-Cre infection, luciferase reporter, 44 h. Potency, µM (doses to about 41.8 µM), most hits filed as inhibitors
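After 44 h co-culture of compound, cells and HCVcc-Cre (~0.5 moi), substrate is added for 15 min at room temperature and luciferase measured over 15 sec. Cells were seeded at 1,000/well and pre-cultured 4 h.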
Pf growth 96h: inhibits malaria parasite growth, 96 h; P. falciparum luciferase reporter growth, 96 h; AID 504834; hit rate 6.9% among 320,000; Potency, µM (top dose mostly 28.7 µM), hits mostly inhibitors
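Cell-based qHTS: luciferase-tagged P. falciparum in erythrocytes (2% hematocrit, 0.05% parasitemia final) incubated with compounds for 96 hours, 37 C, 5% CO2; luciferase detection reagent then added and luminescence measured.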
SARS PLpro yeast: SARS-CoV PLP inhibition in yeast. S. cerevisiae expressing SARS-CoV PLpro, growth rescue. Potency, µM (titrated, usually from 32.9 µM), hits mostly activators. hit rate 0.19% among 330,000; calls by dose curve; also: nearly all actives have a fitted effect of over 55% in size
AMA1 RON2 block: AMA1-RON2 (P. falciparum) interaction inhibition; AlphaScreen AMA1-biotinylated RON2 peptide binding; Potency, µM (highest dose often 58.2 µM), actives largely listed as inhibitors; hit rate 0.2% among 360,000; AID 720542; also: nearly all actives have a fitted effect of over 45% in size
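AMA1 (3D7) with his tag at 25 nM final met compounds first, then biotinylated RON2 peptide at 25 nM; detection used donor plus acceptor beads, 10 µg/mL apiece, read by AlphaScreen after 30 min at room temperature.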
Numbers stand for hits; i = inactive; ? = inconclusive; nt = no result shown; ! = a repeat was not active; [ ] = remark or other dose. Sampled rows, rich in hits. Any-hit rate of the full collection: about 12%. Unless noted, calls follow the shape of the dose curve; as a rule, active = well fitted curve in the direction sought with a large enough effect; inconclusive = small, poorly fitted or top-dose-only effect, or another doubt; inactive = no such curve, though single readings can be large; an effect the other way counts as inactive or inconclusive.

SMILES	NS1 inh	Pf growth 48h	HCV inhibitor	Pf growth 96h	SARS PLpro yeast	AMA1 RON2 block
COc1ccc(NC(=O)Cc2ccc(Cl)cc2)cc1NC(=O)c1ccco1	i	nt	10µM	i	i	i
Cc1ccc2nc(-c3cccnc3)cc(C(=O)Nc3ccc(F)cc3C)c2c1	i	?	i	i	i	i
COc1ccccc1NC(=O)c1c(N=Cc2c(O)ccc3ccccc23)cnn1C	i	7.4µM	?	?	i	i
CCN1CCN(CCCN(Cc2cccs2)C(=S)Nc2ccccc2C)CC1	i	i	i	i	i	i
CCOc1ccc(C(=O)NC(=S)NCc2cccnc2)cc1[N+](=O)[O-]	i	i	?	i	?	i
COc1ccc(S(=O)(=O)n2cccc2)cc1	nt	nt	i	nt	nt	i
c1ccc(C2COC(c3cccs3)=N2)cc1 (stereo unspecified)	i	i	i	i	i	i
CCOC(=O)C1CCN(CC(C)(C)NS(=O)(=O)c2ccc(Cl)cc2)CC1	i	i	i	i	i	i
Cc1c(C(=O)Nc2ccc3c(c2)OCCO3)sc2ncnc(N3CCCCC3C)c12 (stereo unspecified)	i	?	11µM	i	i	i
CN(C)CCCN(C(=O)c1ccc2c(c1)CCCC2)c1nc2cc3c(cc2s1)OCO3	i	12µM	?	2.3µM	i	i
CCc1nnc(NC(=O)CSc2nnc3nc(C)cc(C)n23)s1	i	i	i	2.1µM	i	i
COC(=O)C1=COC(C)C2CN3CCc4c([nH]c5ccccc45)C3CC12 (stereo unspecified)	i	?	i	nt	i	i
COc1ccc(NC(=O)COC(=O)CNS(=O)(=O)c2ccc(C)cc2)c(OC)c1	i	i	i	i	i	i
O=c1oc2ccccc2n1Cc1cccc(C(F)(F)F)c1	nt	nt	i	nt	nt	i
COC(=O)c1ccc(/C=C/c2c(-c3ccsc3)sc3ccccc23)cc1	i	?	10µM	?	i	i
CCCN(CCc1cccs1)[C@H]1CCc2c(O)cccc2C1	nt	6.7µM	nt	1.5µM	nt	nt
CC(C)(C)Sc1ccc([N+](=O)[O-])cc1C(=O)Nc1ccncc1	i	?	i	0.93µM	i	i
Cc1ccc(OCC(=O)Nc2cccnc2Cl)cc1C	i	i	i	i	i	i
CCN(C[C@H]1N[C@@](CC)(C(=O)OC)[C@H]2C(=O)N(Cc3ccccc3)C(=O)[C@@H]12)C(=O)NC(C)C	nt	nt	6.3µM	nt	i	i
Cc1cc(C)c2c(N=NN3CCOCC3)[nH]nc2n1	i	i	i	4.7µM	i	i[2.32 µM]
Cc1nc(-c2ccccn2)nc(N(C)c2ccccc2)c1Cl	i	1.7µM	10µM	1.2µM	i	i
COc1ccc(NC(=O)C(=O)NCCC2CCCCN2S(=O)(=O)c2ccccc2)cc1 (stereo unspecified)	nt	i	?	?	i	i
CCOC(=O)Cn1c(-c2cccnc2)nc(-c2ccccc2)c1-c1ccccc1	i	4.1µM	i	2.3µM	i	i
Cc1cc(O)c(C=Nc2ccc(Cl)cn2)c(=O)o1	i	nt	i	i	i	i
Fc1ccccc1N1CC(c2ccccc2)C(c2cccs2)=N1 (stereo unspecified)	i	nt	?	11.7µM	i	i
SMILES	NS1 inh	Pf growth 48h	HCV inhibitor	Pf growth 96h	SARS PLpro yeast	AMA1 RON2 block
O=C(NCCSc1c[nH]c2ccccc12)c1ccc(Br)o1	i	i	i	2.1µM	i	i
CCCCn1c(N)c(N(CCOC)C(=O)c2ccc(COc3ccccc3)o2)c(=O)[nH]c1=O	nt	?	i	?	i	i
COc1cccc2c1Oc1ncccc1N(C(=O)CCC(=O)NCc1ccccc1)C2	i	?	i	i	i	i
CCOC(=O)c1cnc(-n2[nH]c(C)cc2=O)[nH]c1=O	nt	i	i	?	i	1.6µM
COc1ccc(/C=N/n2cc(-c3ccc(OC)cc3)nc2N)cc1	i	?	i	?	i	i
COc1ccccc1NCC(=O)N/N=C/c1c(O)ccc2ccccc12	i	?	2.8µM	i	i	i
Cc1c(C(=O)N/N=C/c2ccccc2)sc(=S)n1C	i	i	i	13µM	i	i
CCOC(=O)N1CC=C2C(C#N)=C(N)C(C#N)(C#N)[C@H](c3ccc(OC(C)C)c(OCC)c3)[C@H]2C1	?	5.2µM	?	i	i	i
Cc1cc(C)c(NC(=S)N(CCCN2CCN(C)CC2)Cc2cccs2)c(C)c1	nt	i	?	10µM	i	i
COc1cccc(CN2CCc3ccc(NC(=O)CCc4ccc(C)cc4)cc3C2)c1O	i	?	11.2µM	?	i	i
COc1cccc(C(=O)Nc2cc3c(cc2C(C)=O)OCCO3)c1	i	i	?	10µM	i	i
Cc1ccccc1OCC(=O)NNC(=O)CSc1nc(N)cc(N)n1	nt	i	i	8.3µM	i	i
Cn1c(Cc2ccc3c(c2)OCO3)nnc1SCC(=O)NC1CCCC1	nt	i	nt	i	i	nt
CCN(c1ccccc1)c1nc(Cl)nc2c1cnn2C	nt	nt	?	nt	nt	i
COc1ccc(C2C3=C(CC(C)(C)CC3=O)Oc3ncn(Cc4ccccc4)c(=N)c32)cc1 (stereo unspecified)	i	nt	?	13µM	i	?
COc1cccc(N(C(=O)c2snc(C(N)=O)c2N)C(C(=O)NCC2CCCO2)c2cccs2)c1 (stereo unspecified)	i	?	i	?	i	i
CCCn1c2ccccc2c2nnc(SCCN3CCOCC3)nc21	i	?	?	i	i	i
COc1ccc(OCC(=O)Nc2cc3oc4ccccc4c3cc2OC)cc1	?	i	?	i	i	i
COc1ccc2c3c([nH]c2c1)C1CC2C(CC(O)C(OC)C2CO)CN1CC3 (stereo unspecified)	i	i	i	i	i	i
COc1cccc(NC(=O)c2ccc3c(c2)OCO3)c1	i	i	i	9.3µM	i	i
CN1CCN(c2ccc([N+](=O)[O-])c(Sc3ccccn3)c2)CC1	i	?	?	0.29µM	i	i
COc1cc(-c2[nH]ncc2CN(C)Cc2cc(C)[nH]n2)cc(OC)c1OC	i	i	i	?	i	i
Cc1cc([N+](=O)[O-])ccc1NC(=O)c1cccc(NC(=O)C(C)C)c1	nt	i	11.2µM	i[5.75 µM]	i	i
CC(=O)N(c1ccccc1)C1CC(C)N(C(=O)c2ccccc2)c2ccccc21 (stereo unspecified)	i	i	i	i	i	i
COc1ccc(NC(=O)C2CCN(S(=O)(=O)c3cn(C)nc3C)CC2)cc1	i	i	i	?	i	i
O=C(Cc1ncc(C(F)(F)F)cc1Cl)NCc1cccnc1	i	i	i	i	i	i
Oc1ccc(CNc2ccccc2F)c2cccnc12	i	1.5µM	11µM	4.1µM!	?	i
C#CCOCCOCCOCCNc1nc(N2CCN(C(=O)CCCCCCCCCCNC(=O)Cn3cc(C[C@@H](C)O)nn3)CC2)nc(N2CCN(C(=O)CCCCCCCCCCNC(=O)Cn3cc(C[C@@H](C)O)nn3)CC2)n1	nt	0.13µM	i	0.083µM	i	?
CCOC(=O)c1nc(Nc2ccc(N3CCC(C)CC3)cc2)c2ccccc2n1	i	?	i	i	i	?
CCCC[N+]12CCC(CC1)C(Cc1ccccc1)C2 (stereo unspecified)	i	?	i	?	i	i

From PubChem
